# Measurements taken from PMC11062922 (Nature Chemical Biology, 2023).
# Read-outs that look alike come from different tables or passages of the source.
# Columns and labels:
# Conditions in all cases: read-out: apparent Kd, n = 1
# [1] = tested on: ERN1
# [2] = tested on: GAK
# [3] = tested on: IKBKE
# [4] = compound concentrations:100 nM and 1000 nM (sheet 'Lestaurtinib' of Supplementary Table 1),run:Lestaurtinib_02766_R1,Plate:MR027
# [5] = compound concentrations:100 nM and 1000 nM (sheet 'Lestaurtinib' of Supplementary Table 1),run:Lestaurtinib_02766_R2,Plate:MR027
# [6] = compound concentrations:100 nM and 1000 nM (sheet 'Lestaurtinib' of Supplementary Table 1),run:Lestaurtinib_02766_R3,Plate:MR027
# [7] = compound concentrations:100 nM and 1000 nM (sheet 'Lestaurtinib' of Supplementary Table 1),run:Lestaurtinib_02768_R1,Plate:MR028
# [8] = compound concentrations:100 nM and 1000 nM (sheet 'Lestaurtinib' of Supplementary Table 1),run:Lestaurtinib_02768_R2,Plate:MR028
# [9] = compound concentrations:100 nM and 1000 nM (sheet 'Lestaurtinib' of Supplementary Table 1),run:Lestaurtinib_02802_R1,Plate:MR029
# [10] = compound concentrations:100 nM and 1000 nM (sheet 'Lestaurtinib' of Supplementary Table 1),run:Lestaurtinib_02896_R3,Plate:MR030
# [11] = compound concentrations:100 nM and 1000 nM (sheet 'Lestaurtinib' of Supplementary Table 1),run:Lestaurtinib_03172_R2,Plate:MR031
# [12] = compound concentrations:100 nM and 1000 nM (sheet 'Lestaurtinib' of Supplementary Table 1),run:Lestaurtinib_03172_R3,Plate:MR031
# [13] = compound concentrations:100 nM and 1000 nM (sheet 'Lestaurtinib' of Supplementary Table 1),run:Lestaurtinib_02339_R1,Plate:MR001
# [14] = compound concentrations:100 nM and 1000 nM (sheet 'Lestaurtinib' of Supplementary Table 1),run:Lestaurtinib_02339_R2,Plate:MR001
substance,measurement,setting,value
Lestaurtinib,potency estimated from few doses,"[1]; compound concentrations:100 nM and 1000 nM (sheet 'Lestaurtinib' of Supplementary Table 1),run:Lestaurtinib_02765_R2,Plate:MR026",84.8 nM
same,potency estimated from few doses,"[1]; compound concentrations:100 nM and 1000 nM (sheet 'Lestaurtinib' of Supplementary Table 1),run:Lestaurtinib_02765_R3,Plate:MR026",113 nM
same,potency estimated from few doses,[1]; [4],29.6 nM
same,potency estimated from few doses,[1]; [5],54.9 nM
same,potency estimated from few doses,[1]; [6],73.5 nM
same,potency estimated from few doses,[1]; [7],51.4 nM
same,potency estimated from few doses,[1]; [8],55.4 nM
same,potency estimated from few doses,"[1]; compound concentrations:100 nM and 1000 nM (sheet 'Lestaurtinib' of Supplementary Table 1),run:Lestaurtinib_02795_R2,Plate:MR022",59.6 nM
same,potency estimated from few doses,[1]; [9],60.8 nM
same,potency estimated from few doses,"[1]; compound concentrations:100 nM and 1000 nM (sheet 'Lestaurtinib' of Supplementary Table 1),run:Lestaurtinib_02802_R3,Plate:MR029",176 nM
same,potency estimated from few doses,[1]; [10],48.9 nM
same,potency estimated from few doses,[1]; [11],68.4 nM
same,potency estimated from few doses,[1]; [12],71.8 nM
same,potency estimated from few doses,[2]; [13],681 nM
same,potency estimated from few doses,[2]; [14],515 nM
same,potency estimated from few doses,"[2]; compound concentrations:100 nM and 1000 nM (sheet 'Lestaurtinib' of Supplementary Table 1),run:Lestaurtinib_02339_R3,Plate:MR001",744 nM
same,potency estimated from few doses,"[2]; compound concentrations:100 nM and 1000 nM (sheet 'Lestaurtinib' of Supplementary Table 1),run:Lestaurtinib_02364_R2,Plate:MR002",838 nM
same,potency estimated from few doses,"[2]; compound concentrations:100 nM and 1000 nM (sheet 'Lestaurtinib' of Supplementary Table 1),run:Lestaurtinib_02364_R3,Plate:MR002",670 nM
same,potency estimated from few doses,"[2]; compound concentrations:100 nM and 1000 nM (sheet 'Lestaurtinib' of Supplementary Table 1),run:Lestaurtinib_02367_R1,Plate:MR003",703 nM
same,potency estimated from few doses,"[2]; compound concentrations:100 nM and 1000 nM (sheet 'Lestaurtinib' of Supplementary Table 1),run:Lestaurtinib_02367_R2,Plate:MR003",797 nM
same,potency estimated from few doses,"[2]; compound concentrations:100 nM and 1000 nM (sheet 'Lestaurtinib' of Supplementary Table 1),run:Lestaurtinib_02367_R3,Plate:MR003",731 nM
same,potency estimated from few doses,"[2]; compound concentrations:100 nM and 1000 nM (sheet 'Lestaurtinib' of Supplementary Table 1),run:Lestaurtinib_02381_R2,Plate:MR004",635 nM
same,potency estimated from few doses,"[2]; compound concentrations:100 nM and 1000 nM (sheet 'Lestaurtinib' of Supplementary Table 1),run:Lestaurtinib_02407_R1,Plate:MR005",718 nM
same,potency estimated from few doses,"[2]; compound concentrations:100 nM and 1000 nM (sheet 'Lestaurtinib' of Supplementary Table 1),run:Lestaurtinib_02407_R2,Plate:MR005",809 nM
same,potency estimated from few doses,"[2]; compound concentrations:100 nM and 1000 nM (sheet 'Lestaurtinib' of Supplementary Table 1),run:Lestaurtinib_02407_R3,Plate:MR005",702 nM
same,potency estimated from few doses,"[2]; compound concentrations:100 nM and 1000 nM (sheet 'Lestaurtinib' of Supplementary Table 1),run:Lestaurtinib_02422_R1,Plate:MR006",425 nM
same,potency estimated from few doses,"[2]; compound concentrations:100 nM and 1000 nM (sheet 'Lestaurtinib' of Supplementary Table 1),run:Lestaurtinib_02422_R2,Plate:MR006",9.54 nM
same,potency estimated from few doses,"[2]; compound concentrations:100 nM and 1000 nM (sheet 'Lestaurtinib' of Supplementary Table 1),run:Lestaurtinib_02422_R3,Plate:MR006",725 nM
same,potency estimated from few doses,"[2]; compound concentrations:100 nM and 1000 nM (sheet 'Lestaurtinib' of Supplementary Table 1),run:Lestaurtinib_02437_R1,Plate:MR007",654 nM
same,potency estimated from few doses,"[2]; compound concentrations:100 nM and 1000 nM (sheet 'Lestaurtinib' of Supplementary Table 1),run:Lestaurtinib_02437_R2,Plate:MR007",698 nM
same,potency estimated from few doses,"[2]; compound concentrations:100 nM and 1000 nM (sheet 'Lestaurtinib' of Supplementary Table 1),run:Lestaurtinib_02437_R3,Plate:MR007",58.5 nM
same,potency estimated from few doses,"[2]; compound concentrations:100 nM and 1000 nM (sheet 'Lestaurtinib' of Supplementary Table 1),run:Lestaurtinib_02438_R1,Plate:MR008",700 nM
same,potency estimated from few doses,"[2]; compound concentrations:100 nM and 1000 nM (sheet 'Lestaurtinib' of Supplementary Table 1),run:Lestaurtinib_02438_R2,Plate:MR008",667 nM
same,potency estimated from few doses,"[2]; compound concentrations:100 nM and 1000 nM (sheet 'Lestaurtinib' of Supplementary Table 1),run:Lestaurtinib_02438_R3,Plate:MR008",750 nM
same,potency estimated from few doses,"[2]; compound concentrations:100 nM and 1000 nM (sheet 'Lestaurtinib' of Supplementary Table 1),run:Lestaurtinib_02473_R3,Plate:MR010",59.2 nM
same,potency estimated from few doses,"[2]; compound concentrations:100 nM and 1000 nM (sheet 'Lestaurtinib' of Supplementary Table 1),run:Lestaurtinib_02482_R1,Plate:MR011",870 nM
same,potency estimated from few doses,"[2]; compound concentrations:100 nM and 1000 nM (sheet 'Lestaurtinib' of Supplementary Table 1),run:Lestaurtinib_02482_R2,Plate:MR011",804 nM
same,potency estimated from few doses,"[2]; compound concentrations:100 nM and 1000 nM (sheet 'Lestaurtinib' of Supplementary Table 1),run:Lestaurtinib_02482_R3,Plate:MR011",707 nM
same,potency estimated from few doses,"[2]; compound concentrations:100 nM and 1000 nM (sheet 'Lestaurtinib' of Supplementary Table 1),run:Lestaurtinib_02487_R2,Plate:MR012",783 nM
same,potency estimated from few doses,"[2]; compound concentrations:100 nM and 1000 nM (sheet 'Lestaurtinib' of Supplementary Table 1),run:Lestaurtinib_02496_R1,Plate:MR013",552 nM
same,potency estimated from few doses,"[2]; compound concentrations:100 nM and 1000 nM (sheet 'Lestaurtinib' of Supplementary Table 1),run:Lestaurtinib_02496_R2,Plate:MR013",507 nM
same,potency estimated from few doses,"[2]; compound concentrations:100 nM and 1000 nM (sheet 'Lestaurtinib' of Supplementary Table 1),run:Lestaurtinib_02496_R3,Plate:MR013",639 nM
same,potency estimated from few doses,"[2]; compound concentrations:100 nM and 1000 nM (sheet 'Lestaurtinib' of Supplementary Table 1),run:Lestaurtinib_02566_R1,Plate:MR014",580 nM
same,potency estimated from few doses,"[2]; compound concentrations:100 nM and 1000 nM (sheet 'Lestaurtinib' of Supplementary Table 1),run:Lestaurtinib_02566_R3,Plate:MR014",806 nM
same,potency estimated from few doses,"[2]; compound concentrations:100 nM and 1000 nM (sheet 'Lestaurtinib' of Supplementary Table 1),run:Lestaurtinib_02572_R1,Plate:MR015",486 nM
same,potency estimated from few doses,"[2]; compound concentrations:100 nM and 1000 nM (sheet 'Lestaurtinib' of Supplementary Table 1),run:Lestaurtinib_02572_R3,Plate:MR015",627 nM
same,potency estimated from few doses,"[2]; compound concentrations:100 nM and 1000 nM (sheet 'Lestaurtinib' of Supplementary Table 1),run:Lestaurtinib_02577_R1,Plate:MR016",484 nM
same,potency estimated from few doses,"[2]; compound concentrations:100 nM and 1000 nM (sheet 'Lestaurtinib' of Supplementary Table 1),run:Lestaurtinib_02577_R3,Plate:MR016",574 nM
same,potency estimated from few doses,"[2]; compound concentrations:100 nM and 1000 nM (sheet 'Lestaurtinib' of Supplementary Table 1),run:Lestaurtinib_02584_R1,Plate:MR017",641 nM
same,potency estimated from few doses,"[2]; compound concentrations:100 nM and 1000 nM (sheet 'Lestaurtinib' of Supplementary Table 1),run:Lestaurtinib_02584_R2,Plate:MR017",628 nM
same,potency estimated from few doses,"[2]; compound concentrations:100 nM and 1000 nM (sheet 'Lestaurtinib' of Supplementary Table 1),run:Lestaurtinib_02601_R1,Plate:MR018",786 nM
same,potency estimated from few doses,"[2]; compound concentrations:100 nM and 1000 nM (sheet 'Lestaurtinib' of Supplementary Table 1),run:Lestaurtinib_02601_R2,Plate:MR018",761 nM
same,potency estimated from few doses,"[2]; compound concentrations:100 nM and 1000 nM (sheet 'Lestaurtinib' of Supplementary Table 1),run:Lestaurtinib_02601_R3,Plate:MR018",56 nM
same,potency estimated from few doses,"[2]; compound concentrations:100 nM and 1000 nM (sheet 'Lestaurtinib' of Supplementary Table 1),run:Lestaurtinib_02606_R1,Plate:MR019",646 nM
same,potency estimated from few doses,"[2]; compound concentrations:100 nM and 1000 nM (sheet 'Lestaurtinib' of Supplementary Table 1),run:Lestaurtinib_02606_R2,Plate:MR019",729 nM
same,potency estimated from few doses,"[2]; compound concentrations:100 nM and 1000 nM (sheet 'Lestaurtinib' of Supplementary Table 1),run:Lestaurtinib_02624_R1,Plate:MR020",818 nM
same,potency estimated from few doses,"[2]; compound concentrations:100 nM and 1000 nM (sheet 'Lestaurtinib' of Supplementary Table 1),run:Lestaurtinib_02624_R2,Plate:MR020",627 nM
same,potency estimated from few doses,"[2]; compound concentrations:100 nM and 1000 nM (sheet 'Lestaurtinib' of Supplementary Table 1),run:Lestaurtinib_02624_R3,Plate:MR020",770 nM
same,potency estimated from few doses,"[2]; compound concentrations:100 nM and 1000 nM (sheet 'Lestaurtinib' of Supplementary Table 1),run:Lestaurtinib_02724_R1,Plate:MR021",577 nM
same,potency estimated from few doses,"[2]; compound concentrations:100 nM and 1000 nM (sheet 'Lestaurtinib' of Supplementary Table 1),run:Lestaurtinib_02724_R2,Plate:MR021",628 nM
same,potency estimated from few doses,"[2]; compound concentrations:100 nM and 1000 nM (sheet 'Lestaurtinib' of Supplementary Table 1),run:Lestaurtinib_02748_R1,Plate:MR024",455 nM
same,potency estimated from few doses,"[2]; compound concentrations:100 nM and 1000 nM (sheet 'Lestaurtinib' of Supplementary Table 1),run:Lestaurtinib_02748_R2,Plate:MR024",649 nM
same,potency estimated from few doses,"[2]; compound concentrations:100 nM and 1000 nM (sheet 'Lestaurtinib' of Supplementary Table 1),run:Lestaurtinib_02748_R3,Plate:MR024",731 nM
same,potency estimated from few doses,"[2]; compound concentrations:100 nM and 1000 nM (sheet 'Lestaurtinib' of Supplementary Table 1),run:Lestaurtinib_02752_R2,Plate:MR025",637 nM
same,potency estimated from few doses,"[2]; compound concentrations:100 nM and 1000 nM (sheet 'Lestaurtinib' of Supplementary Table 1),run:Lestaurtinib_02752_R3,Plate:MR025",696 nM
same,potency estimated from few doses,[2]; [4],591 nM
same,potency estimated from few doses,[2]; [5],36.2 nM
same,potency estimated from few doses,[2]; [6],762 nM
same,potency estimated from few doses,[2]; [7],728 nM
same,potency estimated from few doses,[2]; [8],752 nM
same,potency estimated from few doses,"[2]; compound concentrations:100 nM and 1000 nM (sheet 'Lestaurtinib' of Supplementary Table 1),run:Lestaurtinib_02795_R1,Plate:MR022",828 nM
same,potency estimated from few doses,[2]; [9],614 nM
same,potency estimated from few doses,"[2]; compound concentrations:100 nM and 1000 nM (sheet 'Lestaurtinib' of Supplementary Table 1),run:Lestaurtinib_02802_R2,Plate:MR029",635 nM
same,potency estimated from few doses,"[2]; compound concentrations:100 nM and 1000 nM (sheet 'Lestaurtinib' of Supplementary Table 1),run:Lestaurtinib_02896_R2,Plate:MR030",687 nM
same,potency estimated from few doses,[2]; [10],634 nM
same,potency estimated from few doses,"[2]; compound concentrations:100 nM and 1000 nM (sheet 'Lestaurtinib' of Supplementary Table 1),run:Lestaurtinib_03172_R1,Plate:MR031",665 nM
same,potency estimated from few doses,[2]; [11],786 nM
same,potency estimated from few doses,[2]; [12],687 nM
same,potency estimated from few doses,"[2]; compound concentrations:100 nM and 1000 nM (sheet 'Lestaurtinib' of Supplementary Table 1),run:Lestaurtinib_03252_R1,Plate:MR032",707 nM
same,potency estimated from few doses,"[2]; compound concentrations:100 nM and 1000 nM (sheet 'Lestaurtinib' of Supplementary Table 1),run:Lestaurtinib_03252_R2,Plate:MR032",29.5 nM
same,potency estimated from few doses,"[2]; compound concentrations:100 nM and 1000 nM (sheet 'Lestaurtinib' of Supplementary Table 1),run:Lestaurtinib_03260_R1,Plate:MR033",784 nM
same,potency estimated from few doses,"[2]; compound concentrations:100 nM and 1000 nM (sheet 'Lestaurtinib' of Supplementary Table 1),run:Lestaurtinib_03260_R2,Plate:MR033",821 nM
same,potency estimated from few doses,"[2]; compound concentrations:100 nM and 1000 nM (sheet 'Lestaurtinib' of Supplementary Table 1),run:Lestaurtinib_03260_R3,Plate:MR033",793 nM
same,potency estimated from few doses,[3]; [13],861 nM
same,potency estimated from few doses,[3]; [14],585 nM
